# According to ChEMBL document CHEMBL4513216, “Probing the Open Global Health Chemical Diversity Library for Multistage-Active Starting Points for Next-Generation Antimalarials” (ACS Infect Dis, 2020):
# The whole screen tested about 69,000 compounds, of which about 8,600 (12%) showed an effect of 50% or more. The list comes from a sample in which strong results are over-represented; it also holds similar structures and randomly drawn compounds.
# System: Plasmodium berghei
# Assay: Screen against P. berghei liver stage (PbLuc), transformed with Luciferase, at 10uM
# Format: functional, HepG2
# Conditions: tested at 10 uM
row,Compound,INHIBITION [%]
1,CN(C)C(CNc1c(NCc2ccco2)c(=O)c1=O)c1ccccc1 (configuration not stated),4.48
2,c1cnc(NCc2nnn3c2CN(Cc2cccs2)CCC3)nc1,24.9
3,Cc1nc(C2CCCN2C(=O)Cc2ccc(F)cc2)ncc1C(N)=O (configuration not stated),19.6
4,COC1CCN(c2ccc(NC(=O)Cn3cccn3)cc2)CC1,8.31
5,Cc1nn(C)cc1CN1CCc2nc(-c3cccnc3)nc(O)c2C1,38.8
6,Cc1nc(N2CCCC2)nc2c1CCN(Cc1ccco1)CC2,15.1
7,Cc1cc(C)c(CNC(=O)NC2COc3ccccc3C2)c(=O)[nH]1 (configuration not stated),10.6
8,Oc1ccc(Cl)cc1CNCc1cccc(C(F)(F)F)c1,27.4
9,Cc1nc(CCC(=O)NC2CCC2)cc(C2CCNCC2)n1,33.5
10,O=c1cc(CNS(=O)(=O)C2CC2)nc2n1CCCN(CC1CC1)C2,33.1
11,CC1CN(C)c2ccccc2CN1C(=O)c1cscn1 (configuration not stated),-4.15
12,Cc1ccc2nnc(C(=O)NCCCn3cccn3)nc2c1,26.8
13,CCN(CC)Cc1nc2c(o1)CN(S(=O)(=O)c1cccs1)C2,57.5
14,CNC(=O)CS(=O)(=O)Cc1coc(-c2cccc(F)c2)n1,-11.3
15,CCc1ncc2c(n1)CN(CC(=O)Nc1cc(C)no1)CC2,-25.8
16,Cc1cccc(C)c1NC(=O)CN(C)C(C)c1nc(C(C)(C)C)no1 (configuration not stated),34.6
17,Cc1ocnc1C(=O)N1CC[C@@H](O)[C@@H](O)[C@H](N2CCC(F)(F)CC2)C1,59
18,Cc1ccc(C(=O)N2CCN3C[C@H](Oc4cccc(F)c4)C[C@H]3C2)cn1,0.804
19,CC(=O)N1CCN(CCNS(=O)(=O)c2cc(F)ccc2C)CC1,17.1
20,CSc1ccc(CN(C(=O)c2cc(C)[nH]c(=O)c2)C2CC2)cc1,50.8
21,COc1ccc(CCC(=O)Nc2ccc3ncn(C)c(=O)c3c2)cc1,22.3
22,CC(O)CN1CCN(C(=O)c2cnn(-c3ccccc3Cl)c2)CC1 (configuration not stated),32
23,CNC(=O)NC(C)c1nc(-c2ccccc2)c[nH]1 (configuration not stated),-51.8

row,Compound,INHIBITION [%]
1,O=C(c1ccno1)N1CCOC[C@H](Oc2ccc(C(F)(F)F)cc2)C1,50.2
2,Cn1cc(CN(C(=O)c2ccc(O)c(Cl)c2)C2CC2)cn1,21.3
3,Cc1ccccc1C(=O)N1CCC(n2nnc3cc(F)ccc32)CC1,-30.1
4,COc1ccc(C(=O)N2CCCC(n3nc(C)nc3C)C2)c(OC)c1 (configuration not stated),52.3
5,CCc1nc(NS(=O)(=O)c2cc(C)ccc2F)no1,-7.9
6,NCCn1nc(C2CCN(C(=O)Cc3ccccc3)C2)c2nccnc21 (configuration not stated),30.4
7,O=C(NCCCn1nc2ccccn2c1=O)NCc1ccccc1,-9.76
8,CC(=O)N[C@@H]1CN(Cc2nc3ccccc3[nH]2)C[C@H]1c1ccc(C)o1,39
9,COc1ccc(CN2CC[C@H](NC(C)=O)[C@@H](O)CC2)c(OC)c1,35.3
10,Cc1nn(C)c2ncc(S(=O)(=O)N3CCCC(C(N)=O)C3)cc12 (configuration not stated),36.5
11,c1ccc(OCCN2CCCCC2Cn2cncn2)cc1 (configuration not stated),40.9
12,COCCCNC(=O)CN(C)C(=O)c1ccc(-n2cccc2)cc1O,39.25
13,O=C(Cn1ccc2ccc(Br)cc21)NCc1ccc(C(=O)O)cc1,-30.8
14,CCN1CCN(c2ccccc2NC(=O)NCc2ccon2)CC1,50.4
15,CN(Cc1ccco1)C1CCC12CCN(C(=O)c1ccco1)CC2 (configuration not stated),-77.5
16,CC(C)c1noc(CN2CCCN(Cc3cccs3)CC2)n1,11.6
17,CC1COCCN1C(=O)c1ccc(=O)n(CCOc2ccccc2)n1 (configuration not stated),4.41
18,Cc1cc(C(=O)N2CC[C@@H](O)[C@@H]2Cc2ccccc2)no1,2.58
19,COCCNC(=O)[C@H]1CN(c2nnc(C)s2)C[C@H]2OCC[C@@H]12,52.9
20,CCC1=N[C@@]2(CC[C@@H]3CN(Cc4ccc(F)cc4)C[C@@H]32)C(=O)N1C,62
21,CNC(=O)C1CN(C(=O)c2ccccc2)Cc2cn(C)nc21 (configuration not stated),18.9
22,O=C(c1ccccn1)N1CCC2(CNS(=O)(=O)c3cnccc3O2)C1 (configuration not stated),17.6
23,COCC1CC2(CCN(C(=O)c3cc(C)oc3C)CC2)CN1C(C)C (configuration not stated),6.8

row,Compound,INHIBITION [%]
1,Cc1cc(CNCc2c(C)n(CC(C)C)c3ccccc23)[nH]n1,27.4
2,CSC1(CNC(=O)NCc2sccc2C)CCOCC1,30.4
3,O=C(NCC1(O)CCc2ccccc2C1)c1cccs1 (configuration not stated),36.3
4,Cc1cnn(CC2CCCN2C(=O)Cc2c(C)noc2C)c1 (configuration not stated),29.4
5,Cn1cc(N2CCCC(SCc3nc(C4CC4)no3)C2=O)cn1 (configuration not stated),51.2
6,CCn1cc(CN2CCC(O)(Cn3nc(C)ccc3=O)CC2)cn1,6.32
7,CC(C(=O)N1CCN(Cc2ccc(C#N)cc2)CC1)n1ccnc1 (configuration not stated),23.5
8,COc1cc(C(=O)NCC2CC2)nc2c(C)cc(F)cc12,55.4
9,COCC(=O)N1CCC(O)(CN2CCN(c3ccccc3)CC2)C1 (configuration not stated),39.7
10,O=C(CCC1CCN(Cc2ncc[nH]2)CC1)Nc1ccccc1Cl,38.5
11,COC(=O)N1CCCCC1C(=O)N1CCN(c2ncccc2C)CC1 (configuration not stated),12.7
12,OC(CNCCn1cccn1)c1cccc(F)c1 (configuration not stated),-15.5
13,O=C(NCC1CCCO1)C1CCN(Cc2nc(C3CC3)no2)CC1 (configuration not stated),40.2
14,O=C(O)CCc1cc2n(n1)CCCN(C(=O)c1ccc(F)cc1F)C2,-13.5
15,COc1ccccc1CN1CC[C@H]2C[C@H](C(=O)N3CCCC3)O[C@H]2C1,64.2
16,CN1CC(C)(C)CN(C(=O)CCc2ccccc2)CC1=O,24.5
17,O=C(CCOc1ccccc1F)N1CCCCC1Cn1cccn1 (configuration not stated),-21.5
18,CCc1nccn1C1CCCN(C(=O)c2csc(C3CC3)n2)C1 (configuration not stated),-4.16
19,COC(=O)CN(C(=O)C(C)c1c(F)cccc1F)c1cccc(C)n1 (configuration not stated),76
20,O=C(CNC(=O)Nc1c(F)cc(F)cc1-c1ccccc1)NC1CC1,3.93
21,CS(=O)(=O)N1CCCC12CCCN(S(=O)(=O)c1cccc(F)c1)C2 (configuration not stated),-2.35
